This passage reports growth inhibition, inhibition and outcome results from PubChem BioAssay.

Test [1] is described as follows: antimalarial activity against Dd2 strain (AID 2302;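 active = growth inhibition above 50% at the single 2 µM test dose, taken to imply half-maximal potency below 2 µM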;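 also: 0% = DMSO untreated growth and 100% = chloroquine plus artemisinin killed control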). The following applies: P. falciparum Dd2 in RBCs, LDH growth readout, 72 h; at 2 µM; active compounds read high.
A short description of test [2]: HepG2 cytotoxicity, primary screen, cytotoxicity control for P. falciparum antimalarial project, cell-based, ATP luminescence (AID 2303;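 active = inhibition above 50%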;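 also: 0% = DMSO wells and 100% = digitonin-killed cells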). The following applies: HepG2 viability, 24-48 h, at 10 µM, active compounds read high.
In test [3] the target is L-lactate dehydrogenase (Plasmodium falciparum (isolate CDC / Honduras)) (UniProt Q27743). The test can be described thus: PfLDH activity inhibition – cell lysate, 3D7 strain, counter-screen for P. falciparum growth inhibition project (AID 2304).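 Also: 0% = vehicle and 100% = reference inhibitor.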 The note with it: P. falciparum 3D7 crude extract, LDH APAD/NBT absorbance; at 2 µM; active compounds read high.
Test [4] is described as follows: inhibition of 3D7 malaria parasite growth – strain 3D7 (AID 2306).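 Also: 0% = DMSO wells and 100% = chloroquine plus artemisinin control wells.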 The note with it: P. falciparum 3D7 erythrocytic growth, LDH absorbance, 72 h; at 2 µM; active compounds read high.
In test [5] the target is Calcium-dependent protein kinase 1 (Plasmodium falciparum (isolate 3D7)) (UniProt P62344). The test can be described thus: PfCDPK1 kinase inhibitors, biochemical, TCAMS library (AID 1159585; cut-off not given, nearly all actives have IC50 up to about 0.98 µM;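 also: inhibitors leave more ATP so luminescence rises with inhibition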). The following applies: recombinant PfCDPK1, Kinase-Glo ATP depletion luminescence.
Test [6] deals with Plasmodium falciparum protein kinase 6 (PK6, PF3D7_1337100) (UniProt Q8IDW1). In words: PfPK6 kinase inhibitors, biochemical, TCAMS library (AID 1159586). The note with it: recombinant PfPK6, Kinase-Glo ATP depletion luminescence.
Test [7] addresses Protein kinase 7 (PK7), Plasmodium falciparum 3D7 (PF3D7_0213400) (UniProt Q7YTF7). In words: inhibition of Plasmodium PK7 catalytic activity – biochemical, TCAMS antimalarial set, Kinase-Glo luminescence (AID 1159587). The following applies: recombinant PfPK7, Kinase-Glo ATP depletion luminescence.
Test [8] addresses Calcium-dependent protein kinase 4 (Plasmodium falciparum (isolate 3D7)) (UniProt Q8IBS5). In words: PfCDPK4 kinase inhibitors, biochemical, TCAMS library (AID 1159588; cut-off not given, nearly all actives have IC50 up to about 0.91 µM). The following applies: recombinant PfCDPK4, Kinase-Glo ATP depletion luminescence.

Values without a mark were called inactive. For some of these results: Potency and affinity values are given separately. The source made the active and inactive calls. Unless noted, no rule for the calls is given here.

Sequence of Protein kinase 7 (PK7), Plasmodium falciparum 3D7 (PF3D7_0213400) (Q7YTF7 1-343): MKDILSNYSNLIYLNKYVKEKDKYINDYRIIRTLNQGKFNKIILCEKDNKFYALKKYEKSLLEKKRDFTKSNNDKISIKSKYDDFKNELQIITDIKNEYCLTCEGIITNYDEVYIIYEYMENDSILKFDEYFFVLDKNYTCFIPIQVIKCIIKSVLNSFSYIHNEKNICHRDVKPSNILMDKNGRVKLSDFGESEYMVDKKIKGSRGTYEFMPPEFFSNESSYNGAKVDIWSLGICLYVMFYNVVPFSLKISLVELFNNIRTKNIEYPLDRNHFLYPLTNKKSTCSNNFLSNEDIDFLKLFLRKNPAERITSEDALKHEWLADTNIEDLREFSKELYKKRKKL
Sequence of Calcium-dependent protein kinase 4 (Plasmodium falciparum (isolate 3D7)) (Q8IBS5 whole entry, looked up): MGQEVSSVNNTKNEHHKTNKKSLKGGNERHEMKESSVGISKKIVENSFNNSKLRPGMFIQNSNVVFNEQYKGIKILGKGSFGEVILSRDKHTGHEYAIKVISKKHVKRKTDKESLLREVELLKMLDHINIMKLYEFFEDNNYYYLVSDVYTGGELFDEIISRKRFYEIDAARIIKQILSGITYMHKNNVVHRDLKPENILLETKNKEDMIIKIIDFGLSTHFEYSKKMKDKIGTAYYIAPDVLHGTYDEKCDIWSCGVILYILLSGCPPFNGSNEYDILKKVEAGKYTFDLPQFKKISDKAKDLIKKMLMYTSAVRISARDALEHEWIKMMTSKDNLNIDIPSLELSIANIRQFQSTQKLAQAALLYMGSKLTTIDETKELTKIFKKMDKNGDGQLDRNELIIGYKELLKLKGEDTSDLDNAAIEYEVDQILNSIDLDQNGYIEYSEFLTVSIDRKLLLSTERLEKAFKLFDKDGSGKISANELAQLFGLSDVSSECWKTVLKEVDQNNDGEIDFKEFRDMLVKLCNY
Sequence of L-lactate dehydrogenase (Plasmodium falciparum (isolate CDC / Honduras)) (Q27743 whole entry, looked up): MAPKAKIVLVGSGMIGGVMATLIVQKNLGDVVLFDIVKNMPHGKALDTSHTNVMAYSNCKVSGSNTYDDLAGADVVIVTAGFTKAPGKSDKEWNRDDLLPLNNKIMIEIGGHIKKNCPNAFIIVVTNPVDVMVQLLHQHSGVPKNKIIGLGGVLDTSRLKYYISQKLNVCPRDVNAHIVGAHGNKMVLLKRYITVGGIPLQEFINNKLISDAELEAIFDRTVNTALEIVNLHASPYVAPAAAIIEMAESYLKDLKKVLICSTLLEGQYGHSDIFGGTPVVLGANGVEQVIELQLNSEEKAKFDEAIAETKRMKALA
Sequence of Plasmodium falciparum protein kinase 6 (PK6, PF3D7_1337100) (Q8IDW1 1-305): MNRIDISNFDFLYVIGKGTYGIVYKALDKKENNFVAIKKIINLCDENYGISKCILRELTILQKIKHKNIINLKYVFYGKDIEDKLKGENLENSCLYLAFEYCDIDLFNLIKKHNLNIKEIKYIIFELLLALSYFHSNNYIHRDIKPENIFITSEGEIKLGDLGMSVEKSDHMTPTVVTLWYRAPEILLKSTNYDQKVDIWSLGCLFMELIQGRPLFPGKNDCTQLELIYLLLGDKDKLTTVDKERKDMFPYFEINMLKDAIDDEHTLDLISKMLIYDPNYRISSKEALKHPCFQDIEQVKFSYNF
Sequence of Calcium-dependent protein kinase 1 (Plasmodium falciparum (isolate 3D7)) (P62344 whole entry, looked up): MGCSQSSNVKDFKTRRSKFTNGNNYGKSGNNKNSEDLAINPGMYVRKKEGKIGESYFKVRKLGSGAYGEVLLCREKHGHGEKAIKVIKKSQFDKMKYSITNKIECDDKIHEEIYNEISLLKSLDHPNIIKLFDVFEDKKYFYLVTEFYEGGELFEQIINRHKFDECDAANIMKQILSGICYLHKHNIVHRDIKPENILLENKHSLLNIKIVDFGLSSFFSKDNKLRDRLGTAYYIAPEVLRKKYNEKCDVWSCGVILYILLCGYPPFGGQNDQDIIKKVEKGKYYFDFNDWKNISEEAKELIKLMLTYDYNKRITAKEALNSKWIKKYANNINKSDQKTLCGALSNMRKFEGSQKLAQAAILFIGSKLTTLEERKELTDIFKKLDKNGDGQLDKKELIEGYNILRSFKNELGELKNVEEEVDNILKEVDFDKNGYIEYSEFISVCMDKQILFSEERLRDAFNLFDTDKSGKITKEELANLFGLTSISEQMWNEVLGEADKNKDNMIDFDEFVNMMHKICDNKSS

Consider `OC(CN1c2ccccc2Sc2ccccc21)CN(C1CCCCC1)C1CCCCC1` (stereo not given), for which the growth inhibition is 96% (active) in test [1] and 99% (active) in test [4]. Also, the inhibition in test [2] is 46%; in test [3] it was -5%. The outcome in test [5], in test [6], in test [7] and in test [8] was inactive.

Take `N=C(N)c1ccc(NCc2cccc(C(=O)O)c2)cc1`: the figures for the growth inhibition in test [1] and in test [4] were 79% (active) and 84% (active), respectively. Besides, the inhibition in test [2] is 7%; in test [3] it was -2%. Also, the outcome in test [5], in test [6], in test [7] and in test [8] was inactive.

`COc1ccc(-c2csc3ncnc(Cl)c23)cc1`: the growth inhibition was 97% (active) in test [1] and 96% (active) in test [4]. Moreover, the results for the inhibition in test [2] and in test [3] were -15% and 5%, respectively. In addition, the outcome in test [5], in test [6], in test [7] and in test [8] was inactive.

Consider `CCc1cc2c3c(N)nc(N)nc3ccc2n1C(CC)CC`, for which the growth inhibition in test [1] was 12%; in test [4], 96% (active). Besides, the inhibition in test [2] was 71% (active); in test [3], 5%. Also, the result in test [5], in test [6], in test [7] and in test [8] was inactive.

As to `Cc1nnsc1C(=O)Nc1ccc(-c2ccc(-c3nc4ccccc4[nH]3)s2)cc1`, the growth inhibition in test [1] was 38%; in test [4], 92% (active). Besides, the inhibition in test [2] was 49%; in test [3], 4%. Further, the outcome in test [5], in test [6], in test [7] and in test [8] was inactive.

For the compound `CCC(C)NCCC(c1ccccc1)c1ccccc1O` (stereo not given), the results for the growth inhibition in test [1] and in test [4] were 74% (active) and 97% (active), respectively. Besides, the inhibition in test [2] and in test [3] was 4% throughout. Besides, the result in test [5], in test [6], in test [7] and in test [8] was inactive.

With `Cc1cc(OCC2CCCN(c3ncc(C(=O)NC4CC4)cc3Cl)C2)ccc1F` (stereo not given), the results for the growth inhibition in test [1] and in test [4] were 68% (active) and 88% (active), respectively. Moreover, the inhibition in test [2] is 3%; in test [3] it was -1%. In addition, the result in test [5], in test [6], in test [7] and in test [8] was inactive.

Turning to `CC(=O)Nc1ccc(CN2CCC(NC(=O)c3ccc(-c4cccc(Cl)c4)s3)CC2)cc1`, the growth inhibition is 59% (active) in test [1] and 97% (active) in test [4]. In addition, the inhibition in test [2] was 34%; in test [3], 3%. For the same compound, the outcome in test [5], in test [6], in test [7] and in test [8] was inactive.

For the compound `CC(C)NCC(O)Cn1c2ccc(Br)cc2c2cc(Br)ccc21` (stereo not given), the values for the growth inhibition in test [1] and in test [4] were 100% (active) and 99% (active), respectively. For the same compound, the inhibition in test [2] is 100% (active); in test [3], -1%. In addition, the result in test [5], in test [6], in test [7] and in test [8] was inactive.

For `c1ccc(-c2cc(NCCCCNc3cc(-c4ccccc4)nc4ccccc34)c3ccccc3n2)cc1`, the growth inhibition in test [1] was 97% (active); in test [4], 102% (active). Also, the inhibition in test [2] was 70% (active); in test [3], 0%. Further, the result in test [5], in test [6], in test [7] and in test [8] was inactive.

As for `Cc1ccc(NC(=O)c2ccc(N3CCC(c4ccccc4C)CC3)nc2)cc1`, the growth inhibition in test [1] is 72% (active); in test [4] it was 83% (active). Moreover, the values for the inhibition in test [2] and in test [3] were 49% and 3%, respectively. Further, the outcome in test [5], in test [6], in test [7] and in test [8] was inactive.

As for `O=C(Nc1ccccc1)c1ccc(N2CCC(COc3cccc(C(F)(F)F)c3)CC2)nc1`, the growth inhibition in test [1] is 83% (active); in test [4], 96% (active). The figures for the inhibition in test [2] and in test [3] were 11% and -3%, respectively. Moreover, the result in test [5], in test [6], in test [7] and in test [8] was inactive.

As for `CCn1ncc2c(N3CCCC3=O)cc(C(=O)N[C@@H](Cc3ccccc3)[C@H](O)CNC(C)(C)c3cccc(C(F)(F)F)c3)cc21`, the values for the growth inhibition in test [1] and in test [4] were 99% (active) and 98% (active), respectively. For the same compound, the inhibition is 10% in test [2] and 3% in test [3]. Besides, the result in test [5], in test [6], in test [7] and in test [8] was inactive.

As for `NC(=NCc1ccc(O)cc1)Nc1nc(-c2ccc(OCCCn3ccnc3)cc2)cs1`, the growth inhibition in test [1] is 89% (active); in test [4], 102% (active). Besides, the inhibition is 13% in test [2] and 2% in test [3]. Further, the outcome in test [5], in test [6], in test [7] and in test [8] was inactive.

For `O=C(Nc1ccc(Cl)cc1)c1ccc(S(=O)(=O)NCC2CCN(CC3CCCCC3)CC2)cc1`, the growth inhibition was 8% in test [1] and 93% (active) in test [4]. Moreover, the inhibition in test [2] was 40%; in test [3] it was -2%. For the same compound, the outcome in test [5], in test [6], in test [7] and in test [8] was inactive.

With `O=C(Nc1ccccc1N1CCOCC1)c1ncoc1-c1ccccc1C(F)(F)F`, the growth inhibition in test [1] was 60% (active); in test [4], 89% (active). The inhibition in test [2] was -2%; in test [3] it was 7%. In addition, the outcome in test [5], in test [6], in test [7] and in test [8] was inactive.

As to `COc1cc(NC(=O)c2c(-c3c(Cl)cccc3Cl)noc2C)c(OC)cc1Cl`, the growth inhibition was 67% (active) in test [1] and 85% (active) in test [4]. Also, the inhibition was 4% in test [2] and 0% in test [3]. Besides, the result in test [5], in test [6], in test [7] and in test [8] was inactive.

`O=C(Nc1n[nH]c2nc(-c3ccco3)c(Br)cc12)c1ccc(CN2CCCC2)cc1`: the growth inhibition in test [1] was 53% (active); in test [4], 101% (active). The results for the inhibition in test [2] and in test [3] were 1% and 2%, respectively. Besides, the result in test [5], in test [6], in test [7] and in test [8] was inactive.

Consider `COc1cccc(C(=O)NCCc2cccc(Cl)c2)c1OCc1ccccc1`, for which the values for the growth inhibition in test [1] and in test [4] were -1% and 85% (active), respectively. The inhibition in test [2] was -1%; in test [3], 1%. Moreover, the result in test [5], in test [6], in test [7] and in test [8] was inactive.

As for `CC(=O)Oc1cc(C(=O)Nc2ccc(Cl)cc2)cc2ccccc12`, the growth inhibition in test [1] was 47%; in test [4], 88% (active). For the same compound, the inhibition in test [2] was 16%; in test [3], -3%. For the same compound, the outcome in test [5], in test [6], in test [7] and in test [8] was inactive.
